According to ChEMBL document CHEMBL1961873, “Compounds: GSK PKIS; Assays: Nanosyn kinase panel” (2012):

Tests used:
[1] = target: Sphingosine kinase 1 (Homo sapiens) (UniProt Q9NYA1); conditions: at 1 µM;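 further: mean SPHK1 inhibition value reported from the GSK PKIS kinase panel screen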
[2] = target: T1, Sphingosine kinase 2 (Homo sapiens) (UniProt Q9NRA0); conditions: at 0.1 µM
T1 sequence (whole entry): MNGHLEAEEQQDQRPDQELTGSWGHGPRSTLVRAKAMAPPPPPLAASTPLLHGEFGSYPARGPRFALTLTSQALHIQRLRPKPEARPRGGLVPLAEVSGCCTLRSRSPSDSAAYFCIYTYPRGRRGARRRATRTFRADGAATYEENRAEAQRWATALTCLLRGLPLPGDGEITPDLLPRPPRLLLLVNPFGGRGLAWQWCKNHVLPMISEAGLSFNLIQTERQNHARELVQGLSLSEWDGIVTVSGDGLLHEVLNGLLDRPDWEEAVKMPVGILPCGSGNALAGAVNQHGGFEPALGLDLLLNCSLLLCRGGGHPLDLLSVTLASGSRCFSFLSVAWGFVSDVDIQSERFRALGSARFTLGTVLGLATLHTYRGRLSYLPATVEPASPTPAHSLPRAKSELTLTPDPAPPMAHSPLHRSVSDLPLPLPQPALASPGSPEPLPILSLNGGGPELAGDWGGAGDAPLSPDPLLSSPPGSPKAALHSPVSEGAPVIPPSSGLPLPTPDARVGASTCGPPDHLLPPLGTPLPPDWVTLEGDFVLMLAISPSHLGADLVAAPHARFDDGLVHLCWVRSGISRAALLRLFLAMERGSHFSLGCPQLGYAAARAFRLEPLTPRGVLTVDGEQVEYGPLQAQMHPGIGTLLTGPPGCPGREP

[3] = target: T1, Sphingosine kinase 2 (Homo sapiens); conditions: at 1 µM
[4] = target: Casein kinase II subunit alpha (Homo sapiens) (UniProt P68400); conditions: at 0.1 µM
[5] = target: Casein kinase II subunit alpha (Homo sapiens) (UniProt P68400); conditions: at 1 µM
[6] = target: T2, Inhibitor of nuclear factor kappa-B kinase subunit alpha (Homo sapiens) (UniProt O15111); conditions: at 0.1 µM
T2 sequence (whole entry): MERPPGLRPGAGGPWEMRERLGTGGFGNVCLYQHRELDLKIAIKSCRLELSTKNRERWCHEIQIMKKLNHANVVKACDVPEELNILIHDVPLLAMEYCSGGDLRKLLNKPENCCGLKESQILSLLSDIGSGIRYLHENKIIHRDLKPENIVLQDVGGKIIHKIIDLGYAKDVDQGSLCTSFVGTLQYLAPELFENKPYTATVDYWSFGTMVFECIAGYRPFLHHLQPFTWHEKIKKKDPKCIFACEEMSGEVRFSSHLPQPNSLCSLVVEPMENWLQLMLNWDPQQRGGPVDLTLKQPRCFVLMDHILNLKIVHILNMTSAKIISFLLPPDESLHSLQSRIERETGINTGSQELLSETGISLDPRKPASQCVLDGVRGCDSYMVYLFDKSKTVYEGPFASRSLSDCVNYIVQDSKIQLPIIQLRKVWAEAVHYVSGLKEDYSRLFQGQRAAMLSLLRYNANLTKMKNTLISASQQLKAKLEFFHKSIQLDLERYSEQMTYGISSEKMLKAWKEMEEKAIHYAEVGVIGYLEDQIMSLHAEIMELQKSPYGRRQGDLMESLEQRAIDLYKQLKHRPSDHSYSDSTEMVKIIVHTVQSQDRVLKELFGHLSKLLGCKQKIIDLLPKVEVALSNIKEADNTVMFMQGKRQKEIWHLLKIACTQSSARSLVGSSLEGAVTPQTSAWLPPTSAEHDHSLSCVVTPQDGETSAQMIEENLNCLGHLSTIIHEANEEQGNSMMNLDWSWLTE

[7] = target: T2, Inhibitor of nuclear factor kappa-B kinase subunit alpha (Homo sapiens); conditions: at 1 µM
[8] = target: T3, Inhibitor of nuclear factor kappa-B kinase subunit beta (Homo sapiens) (UniProt O14920); conditions: at 0.1 µM
T3 sequence (whole entry): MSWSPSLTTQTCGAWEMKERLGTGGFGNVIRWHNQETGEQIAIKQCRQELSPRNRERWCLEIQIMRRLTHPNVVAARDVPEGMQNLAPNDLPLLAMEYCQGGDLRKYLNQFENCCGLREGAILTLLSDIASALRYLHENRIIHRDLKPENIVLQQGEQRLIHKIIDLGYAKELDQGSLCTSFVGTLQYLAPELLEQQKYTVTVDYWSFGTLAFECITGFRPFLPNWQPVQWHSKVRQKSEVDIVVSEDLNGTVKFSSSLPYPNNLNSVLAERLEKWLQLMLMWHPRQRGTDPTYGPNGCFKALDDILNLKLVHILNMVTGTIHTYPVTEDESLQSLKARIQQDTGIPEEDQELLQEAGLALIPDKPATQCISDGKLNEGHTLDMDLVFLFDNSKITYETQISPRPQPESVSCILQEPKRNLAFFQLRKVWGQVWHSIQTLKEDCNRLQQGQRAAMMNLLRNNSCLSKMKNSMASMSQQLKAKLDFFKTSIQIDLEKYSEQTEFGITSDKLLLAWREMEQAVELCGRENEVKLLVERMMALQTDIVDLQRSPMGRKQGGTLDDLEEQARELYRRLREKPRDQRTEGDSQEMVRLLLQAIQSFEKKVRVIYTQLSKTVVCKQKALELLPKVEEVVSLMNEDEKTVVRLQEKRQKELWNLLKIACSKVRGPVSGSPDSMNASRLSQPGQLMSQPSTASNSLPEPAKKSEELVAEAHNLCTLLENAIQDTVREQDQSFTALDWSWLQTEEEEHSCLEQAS

[9] = target: T3, Inhibitor of nuclear factor kappa-B kinase subunit beta (Homo sapiens); conditions: at 1 µM
[10] = target: T4, Inhibitor of nuclear factor kappa-B kinase subunit epsilon (Homo sapiens) (UniProt Q14164); conditions: at 0.1 µM
T4 sequence (whole entry): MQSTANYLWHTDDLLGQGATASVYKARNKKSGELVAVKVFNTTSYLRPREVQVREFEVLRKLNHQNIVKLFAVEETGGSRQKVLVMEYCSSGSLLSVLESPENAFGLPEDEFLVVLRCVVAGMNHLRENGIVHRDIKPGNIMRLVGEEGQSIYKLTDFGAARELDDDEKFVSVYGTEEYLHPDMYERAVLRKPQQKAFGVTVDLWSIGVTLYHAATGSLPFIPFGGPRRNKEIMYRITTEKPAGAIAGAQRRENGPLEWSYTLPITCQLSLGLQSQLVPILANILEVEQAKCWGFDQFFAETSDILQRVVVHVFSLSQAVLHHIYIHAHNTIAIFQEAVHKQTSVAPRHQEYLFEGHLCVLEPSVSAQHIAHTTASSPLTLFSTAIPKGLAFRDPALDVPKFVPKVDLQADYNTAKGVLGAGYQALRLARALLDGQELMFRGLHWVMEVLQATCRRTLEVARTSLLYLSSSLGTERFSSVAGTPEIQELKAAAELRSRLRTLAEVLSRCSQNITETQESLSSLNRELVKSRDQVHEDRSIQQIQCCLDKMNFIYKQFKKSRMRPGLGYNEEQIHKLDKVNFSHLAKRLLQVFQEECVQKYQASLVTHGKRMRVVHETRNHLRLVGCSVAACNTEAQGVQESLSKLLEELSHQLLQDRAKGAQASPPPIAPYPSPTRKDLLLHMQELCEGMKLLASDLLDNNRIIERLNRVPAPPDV

[11] = target: T4, Inhibitor of nuclear factor kappa-B kinase subunit epsilon (Homo sapiens); conditions: at 1 µM
[12] = target: T5, Serine/threonine-protein kinase Nek1 (Homo sapiens) (UniProt Q96PY6); conditions: at 0.1 µM
T5 sequence (whole entry): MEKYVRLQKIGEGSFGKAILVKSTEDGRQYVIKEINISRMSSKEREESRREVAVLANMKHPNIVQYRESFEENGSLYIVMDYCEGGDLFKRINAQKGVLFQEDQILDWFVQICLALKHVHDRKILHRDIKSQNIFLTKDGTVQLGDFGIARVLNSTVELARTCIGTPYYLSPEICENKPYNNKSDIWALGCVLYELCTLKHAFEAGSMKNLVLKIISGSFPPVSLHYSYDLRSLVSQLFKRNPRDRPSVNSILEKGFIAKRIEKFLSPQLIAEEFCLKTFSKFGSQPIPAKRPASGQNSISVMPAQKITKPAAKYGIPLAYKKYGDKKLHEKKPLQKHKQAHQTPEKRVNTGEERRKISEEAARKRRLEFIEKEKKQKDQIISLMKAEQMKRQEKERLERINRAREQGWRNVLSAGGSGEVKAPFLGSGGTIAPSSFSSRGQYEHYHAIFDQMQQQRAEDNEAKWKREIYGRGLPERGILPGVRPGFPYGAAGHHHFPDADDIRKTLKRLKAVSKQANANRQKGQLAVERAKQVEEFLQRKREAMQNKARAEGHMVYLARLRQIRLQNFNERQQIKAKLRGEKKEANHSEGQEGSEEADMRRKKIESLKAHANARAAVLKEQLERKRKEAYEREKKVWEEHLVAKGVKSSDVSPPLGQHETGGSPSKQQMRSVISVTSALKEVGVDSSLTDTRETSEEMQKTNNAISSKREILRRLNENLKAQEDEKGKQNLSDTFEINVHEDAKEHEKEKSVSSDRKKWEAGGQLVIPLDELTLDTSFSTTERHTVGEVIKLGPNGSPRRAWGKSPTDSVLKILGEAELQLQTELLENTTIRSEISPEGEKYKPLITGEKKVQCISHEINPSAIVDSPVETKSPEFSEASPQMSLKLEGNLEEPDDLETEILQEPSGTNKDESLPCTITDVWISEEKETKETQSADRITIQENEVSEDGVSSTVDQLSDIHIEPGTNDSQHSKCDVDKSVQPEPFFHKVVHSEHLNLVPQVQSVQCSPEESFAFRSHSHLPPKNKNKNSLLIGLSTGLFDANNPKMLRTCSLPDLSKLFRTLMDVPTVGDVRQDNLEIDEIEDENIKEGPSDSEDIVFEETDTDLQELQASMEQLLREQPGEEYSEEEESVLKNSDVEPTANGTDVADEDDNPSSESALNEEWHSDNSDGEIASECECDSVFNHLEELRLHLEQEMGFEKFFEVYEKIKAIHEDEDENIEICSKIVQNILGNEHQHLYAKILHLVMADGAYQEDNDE

[13] = target: T5, Serine/threonine-protein kinase Nek1 (Homo sapiens); conditions: at 1 µM
[14] = target: T6, Serine/threonine-protein kinase Nek2 (Homo sapiens) (UniProt P51955); conditions: at 0.1 µM
T6 sequence (whole entry): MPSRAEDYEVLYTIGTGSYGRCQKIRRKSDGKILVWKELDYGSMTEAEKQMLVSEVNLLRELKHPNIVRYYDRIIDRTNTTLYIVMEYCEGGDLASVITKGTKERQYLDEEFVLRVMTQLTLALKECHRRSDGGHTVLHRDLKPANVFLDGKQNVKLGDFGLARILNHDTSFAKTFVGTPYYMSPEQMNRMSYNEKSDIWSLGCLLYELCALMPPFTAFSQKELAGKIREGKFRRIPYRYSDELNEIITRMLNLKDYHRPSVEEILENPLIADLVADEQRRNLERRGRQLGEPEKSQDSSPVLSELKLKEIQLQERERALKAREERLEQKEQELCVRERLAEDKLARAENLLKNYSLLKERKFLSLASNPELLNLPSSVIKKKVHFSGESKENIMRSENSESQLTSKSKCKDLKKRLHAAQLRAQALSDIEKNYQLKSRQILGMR

[15] = target: T6, Serine/threonine-protein kinase Nek2 (Homo sapiens); conditions: at 1 µM
[16] = target: Serine/threonine-protein kinase Nek6 (Homo sapiens) (UniProt Q9HC98); conditions: at 0.1 µM
[17] = target: Serine/threonine-protein kinase Nek6 (Homo sapiens) (UniProt Q9HC98); conditions: at 1 µM
[18] = target: Serine/threonine-protein kinase Nek7 (Homo sapiens) (UniProt Q8TDX7); conditions: at 0.1 µM
[19] = target: Serine/threonine-protein kinase Nek7 (Homo sapiens) (UniProt Q8TDX7); conditions: at 1 µM
[20] = target: T7, Serine/threonine-protein kinase Nek9 (Homo sapiens) (UniProt Q8TD19); conditions: at 0.1 µM;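 further: reported value is the mean percent inhibition of NEK9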
T7 sequence (whole entry): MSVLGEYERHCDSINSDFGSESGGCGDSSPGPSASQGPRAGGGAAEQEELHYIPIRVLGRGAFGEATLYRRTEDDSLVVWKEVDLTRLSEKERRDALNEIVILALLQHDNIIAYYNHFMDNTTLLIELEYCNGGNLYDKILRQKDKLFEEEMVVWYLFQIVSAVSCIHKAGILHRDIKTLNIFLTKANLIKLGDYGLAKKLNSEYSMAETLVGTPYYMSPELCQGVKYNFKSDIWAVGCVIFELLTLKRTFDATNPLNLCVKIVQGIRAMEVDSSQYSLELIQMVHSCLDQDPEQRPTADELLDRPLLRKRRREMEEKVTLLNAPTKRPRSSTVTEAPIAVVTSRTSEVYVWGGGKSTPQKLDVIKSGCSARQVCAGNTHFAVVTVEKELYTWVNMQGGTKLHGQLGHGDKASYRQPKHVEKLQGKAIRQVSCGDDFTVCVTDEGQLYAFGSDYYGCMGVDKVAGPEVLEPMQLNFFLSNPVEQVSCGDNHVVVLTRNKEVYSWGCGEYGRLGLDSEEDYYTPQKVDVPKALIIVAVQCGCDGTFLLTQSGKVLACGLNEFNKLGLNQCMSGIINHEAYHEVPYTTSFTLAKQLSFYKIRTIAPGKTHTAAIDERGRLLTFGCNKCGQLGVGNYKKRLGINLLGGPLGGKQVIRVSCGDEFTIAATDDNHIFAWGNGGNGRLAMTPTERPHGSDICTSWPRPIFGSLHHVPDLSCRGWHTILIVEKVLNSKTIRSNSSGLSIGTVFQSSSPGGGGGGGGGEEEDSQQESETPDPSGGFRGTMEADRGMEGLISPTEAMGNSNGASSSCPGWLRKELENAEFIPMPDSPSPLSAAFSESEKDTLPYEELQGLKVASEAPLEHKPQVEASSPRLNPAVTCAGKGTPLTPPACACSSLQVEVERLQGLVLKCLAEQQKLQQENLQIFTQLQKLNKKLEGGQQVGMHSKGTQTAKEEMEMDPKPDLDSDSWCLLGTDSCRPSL

Sequence of Serine/threonine-protein kinase Nek7 (Homo sapiens) (Q8TDX7 whole entry, looked up): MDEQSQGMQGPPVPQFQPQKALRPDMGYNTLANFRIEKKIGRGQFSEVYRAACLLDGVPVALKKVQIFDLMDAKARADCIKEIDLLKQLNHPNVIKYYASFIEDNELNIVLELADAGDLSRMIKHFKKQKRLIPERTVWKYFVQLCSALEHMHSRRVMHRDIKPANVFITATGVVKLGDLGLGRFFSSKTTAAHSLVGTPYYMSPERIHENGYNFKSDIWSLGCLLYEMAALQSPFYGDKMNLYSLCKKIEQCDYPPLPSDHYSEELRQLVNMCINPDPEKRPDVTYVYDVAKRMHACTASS
Sequence of Serine/threonine-protein kinase Nek6 (Homo sapiens) (Q9HC98 whole entry): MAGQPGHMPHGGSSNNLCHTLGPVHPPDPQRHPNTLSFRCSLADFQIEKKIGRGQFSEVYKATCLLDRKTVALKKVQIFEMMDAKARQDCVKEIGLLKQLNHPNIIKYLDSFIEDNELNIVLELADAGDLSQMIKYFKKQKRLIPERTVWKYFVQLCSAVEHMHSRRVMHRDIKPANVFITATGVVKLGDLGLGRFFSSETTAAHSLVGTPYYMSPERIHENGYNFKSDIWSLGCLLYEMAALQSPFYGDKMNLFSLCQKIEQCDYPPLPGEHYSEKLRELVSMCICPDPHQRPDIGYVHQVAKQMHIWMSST
Sequence of Casein kinase II subunit alpha (Homo sapiens) (P68400 whole entry, looked up): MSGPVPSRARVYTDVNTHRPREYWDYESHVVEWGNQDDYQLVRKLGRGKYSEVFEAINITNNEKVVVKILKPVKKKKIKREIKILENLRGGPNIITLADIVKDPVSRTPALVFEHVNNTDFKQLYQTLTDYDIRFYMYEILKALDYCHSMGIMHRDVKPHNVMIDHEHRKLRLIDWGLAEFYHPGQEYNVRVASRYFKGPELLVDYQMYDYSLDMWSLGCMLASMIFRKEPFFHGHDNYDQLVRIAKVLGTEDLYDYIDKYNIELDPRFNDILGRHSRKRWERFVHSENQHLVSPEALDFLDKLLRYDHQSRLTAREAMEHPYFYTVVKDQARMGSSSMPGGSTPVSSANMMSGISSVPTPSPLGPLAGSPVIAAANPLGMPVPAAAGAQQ
Sequence of Sphingosine kinase 1 (Homo sapiens) (Q9NYA1 whole entry): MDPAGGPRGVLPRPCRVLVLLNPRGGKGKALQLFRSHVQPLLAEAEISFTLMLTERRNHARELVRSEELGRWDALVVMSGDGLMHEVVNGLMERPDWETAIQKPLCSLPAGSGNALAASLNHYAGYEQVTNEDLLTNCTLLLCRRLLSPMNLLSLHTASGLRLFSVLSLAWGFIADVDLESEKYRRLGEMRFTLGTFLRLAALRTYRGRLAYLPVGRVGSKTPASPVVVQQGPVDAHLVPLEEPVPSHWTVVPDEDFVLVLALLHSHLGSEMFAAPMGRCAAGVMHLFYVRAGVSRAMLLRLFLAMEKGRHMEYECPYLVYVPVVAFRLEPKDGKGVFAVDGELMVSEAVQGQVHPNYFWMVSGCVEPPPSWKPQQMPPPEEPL

OCCCNc1nccc(-c2c(-c3ccc(F)cc3)nn3cc(C(F)(F)F)ccc23)n1
inhibition [1]: -0.86% | inhibition [2]: 1.62% | inhibition [3]: -1.3% | inhibition [4]: 1.23% | inhibition [5]: 6.41% | inhibition [6]: -2.66% | inhibition [7]: 1.51% | inhibition [8]: 1.75% | inhibition [9]: -0.39% | inhibition [10]: 0.9% | inhibition [11]: 0.15% | inhibition [12]: -0.37% | inhibition [13]: 0.3% | inhibition [14]: 2.83% | inhibition [15]: 2.24% | inhibition [16]: 4.06% | inhibition [17]: -0.92% | inhibition [18]: 2.99% | inhibition [19]: -4.27% | inhibition [20]: 7.44%
